# PubChem BioAssay (NCI)
# This is part of a sample that, as a whole, favours compounds with a hit. Of some 83,000 tested, about 20% had one in any assay.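 48-hour exposure, single concentration, 96-well plates; percent growth endpoint where 0 means no net growth. Active: below 10.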 A number with no mark means an inactive call. Activity calls are given as the source filed them.
# Tested on: MALME-3M melanoma
# Assay: NCI-60 one-dose screen, 48 h (100 = growth as untreated, 0 = no growth, -100 = all killed)
# Conditions: 10 µM unless noted
row,SMILES,growth
1,O=c1nc(-c2ccccc2)c2cc(-c3ccc(N4CCCC4)nc3)ccc2[nH]1,89.6%
2,O=[N+]([O-])c1cccc(CN(Cc2cccc([N+](=O)[O-])c2O)c2ccccc2)c1O,87.2%
3,Oc1ccccc1-c1nc2c3ccccc3c3ccccc3c2o1,91.9%
4,CN(C)CCCn1c2c(c3cc(-c4ccco4)ccc3c1=O)C(=O)c1ccccc1-2,113%
5,COc1ccc(C2CC(c3ccc(OC)cc3O)=NN2c2ccc(S(N)(=O)=O)cc2)cc1 (stereo not drawn),121%
6,Cc1c(Cl)cccc1NC(=O)c1sc2nc3c(cc2c1N)CCCCCC3,58%
7,[2H]c1cc2c(c([2H])c1F)/C(=C/c1[nH]c(C)c(C(=O)NCCN(CC)CC)c1C)C(=O)N2,10.8%
8,CC(=O)Oc1c2c(nc3c1c1ccccc1n3Cc1ccccc1)-c1ccccc1C2,102%
9,C=C(C)[C@@H]1CC[C@]2(C(=O)n3ccnc3)CC[C@]3(C)[C@H](CC[C@@H]4[C@@]5(C)CCCNC(C)(C)[C@@H]5CC[C@]43C)[C@@H]12,-74.4% (active)
10,CC(C)C[C@H](C(=O)O)N(C)C(=O)[C@@H]1CCCN1C(=O)[C@H](C)OC(=O)[C@H](CCC(N)=O)NC(=O)[C@@H]1CCC(=O)N1,109%
11,COC(=O)CCc1cc(O)c2c(c1)[C@@H](C(=O)OC)[C@H](c1ccc(O)c(O)c1)O2,66.8%
12,CCCCN(CCCC)CC(CN(CC)CC)OC(=O)Nc1ccccc1 (stereo not drawn),90.3%
13,COC(=O)CCc1n(Cc2ccc3ccccc3c2)c2ccccc2[n+]1Cc1ccc2ccccc2c1,-34.5% (active)
14,COc1ccc(Nc2nc(SCC(C)C)nc(-c3ccc(F)cc3)c2C#N)cc1,61.9%
15,CCCS(=O)(=O)Nc1ccc(F)c(C(=O)c2c[nH]c3ncc(-c4ccc(OCCCC5CCCCN5)nc4)cc23)c1F (stereo not drawn),-25.7% (active)
16,CC(=O)c1ccc(NC(=O)CSc2nnc(-c3cc(-c4ccc(C)cc4)nc4ccccc34)o2)cc1,-5.39% (active)
17,Oc1ccc(CNNc2ccnc3c(O)cccc23)c2cccnc12,66.7%
18,COc1ccc(-c2cs/c(=N\N=C\c3ccc(O)cc3O)n2/N=C/c2ccc(O)cc2O)cc1,-22.5% (active)
19,c1ccc(-c2n(Cc3ccc4ccccc4n3)cc[n+]2Cc2ccc3ccccc3n2)cc1,19.8%

row,SMILES,growth
1,O=C1C(Cl)=C(NCCCN(CCCNC2=C(Cl)C(=O)c3ccccc3C2=O)C2=C(Cl)C(=O)c3ccccc3C2=O)C(=O)c2ccccc21,-28.4% (active)
2,CCc1ccc(OCc2ccccc2C(=O)Nc2ccc3nc(C)cc(N)c3c2)cc1,-86.4% (active)
3,CC1CCN(CCCCCOc2ccc3oc4cc(Cl)ccc4c(=O)c3c2)CC1,9.78% (active)
4,Nc1ccccc1NS(=O)(=O)c1ccc(Cl)cc1,87.5%
5,COc1cc(C2=NNC(c3ccc(N(C)C)cc3)C2)cc(OC)c1OC (stereo not drawn),83.7%
6,COc1cc(NC(=O)Nc2cnc(Nc3ccc(N4CCOCC4)cc3)nc2Oc2ccc(C(F)(F)F)cc2)cc(OC)c1,118%
7,C=C(C)[C@@H]1CC[C@]2(C(=O)O)CC[C@]3(C)[C@H](CC[C@@H]4[C@@]5(C)C[C@@H](CC#Cc6ccc(Cl)cc6)C(=O)C(C)(C)[C@@H]5CC[C@]43C)[C@@H]12,21.2%
8,Cc1cc(Nc2nc(SCc3ccc(C(=O)Nc4ccc(F)cc4N)cc3)nn3cccc23)n[nH]1,53.7%
9,O=C(/C(=C/c1ccc([N+](=O)[O-])cc1)SCc1ccc(F)cc1)c1ccc(Cl)cc1,91.9%
10,C#C[C@@]1(O)[C@@H](CO)O[C@@H](n2cc(Br)c3c(N)ncnc32)[C@@H]1O,5.66% (active)
11,CC(=O)[C@@H]1CC[C@]2(C(=O)O)CC[C@]3(C)[C@H](CC[C@@H]4[C@@]5(C)Cc6c([nH]c7ccccc67)C(C)(C)[C@@H]5CC[C@]43C)[C@@H]12,96.1%
12,CC[C@]12C=CCN3CC[C@@]4(c5cc(NC(=O)CCC(=O)O[C@H]6CC[C@H]7[C@@H]8CC[C@H]9CC(=O)CC[C@]9(C)[C@H]8CC[C@]67C)c(OC)cc5N(C)[C@H]4[C@@](O)(C(=O)OC)[C@@H]1OC(C)=O)[C@@H]32,77.7%
13,CCCCCOC(=O)c1ccccc1O,109%
14,O=C1CCC23OC(c4ccccc4N12)C(O)C(O)C3O (stereo not drawn),91.6%
15,N#Cc1c(NC(=O)c2cccs2)[n+]([O-])c2cc(C(F)(F)F)ccc2[n+]1[O-],132%
16,Cc1[nH]c2ncnc(Oc3ccc(NC(=O)Nc4ccc(Cl)c(C(F)(F)F)c4)cc3)c2c1C,61.6%
17,c1cc(CNC23CC4CC(CC(C4)C2)C3)cc(C[N+](Cc2cccc(CNC34CC5CC(CC(C5)C3)C4)c2)(Cc2cccc(CNC34CC5CC(CC(C5)C3)C4)c2)Cc2cccc(CNC34CC5CC(CC(C5)C3)C4)c2)c1 (stereo not drawn),6.44% [42 µM] (active)
18,C[C@H]1[C@H](C)CC[C@]2(C(=O)OCCCC[P+](c3ccccc3)(c3ccccc3)c3ccccc3)CC[C@]3(C)C(=CC[C@@H]4[C@@]5(C)CC[C@H](OC(=O)C(Cl)Cl)C(C)(C)[C@@H]5CC[C@]43C)[C@H]12,-85.2% (active)
19,O=C(Nc1nc(-c2ccccc2)cs1)c1cc(-c2ccc(Br)cc2)nc2ccccc12,112%
